12-hLO inh = qHTS Assay for Inhibitors of 12-hLO (12-human lipoxygenase); Polyunsaturated fatty acid lipoxygenase ALOX12 (Homo sapiens), P18054; purified 12-hLO, xylenol orange hydroperoxide absorbance; Potency, µM (highest dose often 57.1 µM), for inactives: at the top dose activity change, negative = inhibition, actives largely listed as inhibitors; actives 0.12% (n = 150,000); further: nearly all actives have a fitted effect of over 55% in size
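Hydroperoxide formation by human 12-lipoxygenase from 40 uM arachidonic acid was followed colorimetrically via ferric-xylenol orange complex, using the 573/405 nm absorbance ratio. Enzyme concentration was 150 nM, with 30 min reaction at room temperature.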
ALOX15B inhib = qHTS Assay for Inhibitors of 15-hLO-2 (15-human lipoxygenase 2) | Polyunsaturated fatty acid lipoxygenase ALOX15B (Homo sapiens), O15296 | purified 15hLO-2, xylenol orange hydroperoxide absorbance | Potency, µM (top dose mostly 57.1 µM), inactives show at the top dose activity change, negative = inhibition, actives largely listed as inhibitors | actives 0.56% (n = 110,000); further: nearly all actives have a fitted effect of over 60% in size
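Read-out: hydroperoxide product oxidises ferrous iron, measured as xylenol orange complex via the 573-to-405 nm absorbance ratio after 30 min. Reaction: 50 nM enzyme, 15 min compound preincubation, 45 uM arachidonic acid, 90 min RT, Hepes pH 7.5 with Triton X-100.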
Starred values were filed as active, the others as inactive; ? = inconclusive; nt = no result shown; [ ] = another dose, or the depositor's remark. This excerpt belongs to a sample that is enriched for hits. The call rests on the fitted dose curve; in most records, active means well fitted curve in the direction sought with a large enough effect; inconclusive means small, poorly fitted or top-dose-only effect, or another doubt; inactive means no such curve, though single readings can be large; an effect the other way counts as inactive or inconclusive. On the % scale 0 is the no-effect control and ±100 the full control effect; potency means the concentration at half of the fitted maximal effect.

SMILES	12-hLO inh	ALOX15B inhib
C[C@]12Cc3cn4c(nc3C=C1CC[C@H]1[C@@H]2CC[C@@]2(C)[C@H]1CC[C@@]2(O)C#N)nc1ccccc14	-7%	16%
N#CC(C#N)=NNc1ccc(OC(F)(F)F)cc1	-5%	16µM*
O=C(NC1(C(F)(F)F)Oc2ccccc2O1)N1CCC2(CC1)OCCO2	-9%	nt
C=CCc1c(C)[nH]c(=S)c(C#N)c1C	-24%	13µM*
CCCN1CCc2cc(O)cc3c2[C@H]1Cc1ccc(O)c(O)c1-3	-22%	-21%
O=C(O)c1cc[c]([Hg][S]c2ncnc3nc[nH]c23)cc1	?	2.5µM*
CC(C)N[C@@H](C)Cc1ccc(I)cc1	-3%	16%
Cc1nc2ccccc2cc1C[N+]12CN3CN(CN(C3)C1)C2	-17%[11.4 µM]	-20%[11.4 µM]
NC[C@H](O)c1cc(O)c(O)cc1F	2%	-6%
CSC([N-]/N=C/c1cccc(C)n1)=[S]=[Cu].CS[C@H]([S-])[N-]/N=C/c1cccc(C)n1	?	3.2µM*
O=C(NC1(C(F)(F)F)Oc2ccc(Cl)cc2O1)N1CCC2(CC1)OCCO2 (stereo not drawn)	?	7.9µM*
COCc1cc(C)c(C#N)c(=S)[nH]1	0%	?
C=CCN1CCc2cccc3c2[C@@H]1Cc1ccc(O)c(O)c1-3	-17%	6.3µM*
C=C(C)[C@H]1Cc2c(ccc3c2O[C@H]2COc4cc(OC)c(OC)cc4[C@@H]2C3=O)O1	-6%	-5%
N#CC(C#N)=Cc1ccc(O)c(O)c1	?	13µM*
Nc1ccccc1O.O.O=C(O)[C@H]1[O][Sb][O][C@H]1C(=O)O	-5%[11.4 µM]	-22%[11.4 µM]
O=c1cc(-c2ccc(O)c(O)c2)oc2cc(O)cc(O)c12	?	16µM*
CN1CCN(c2ccc([N+](=O)[O-])c3[nH]o[n+](=O)c23)CC1	1%[11.4 µM]	-4%[11.4 µM]
CCCN1CCC[C@H](c2cccc(C#N)c2)C1	4%	6%
CC[C@H](CO)NC(=O)[C@@H]1C=C2c3cccc4c3c(cn4C)C[C@@H]2N(C)C1	-5%	-8%
Cc1cc2c(C(C)C)c(O)c(O)c(C=O)c2c(O)c1-c1c(C)cc2c(C(C)C)c(O)c(O)c(C=O)c2c1O	?	3.5µM*
COc1cc(C=C(C#N)C#N)cc(O)c1O	-9%	?
C[C@@H]1[C@H]2C=C[C@@H]1[C@@H](c1c3ccc(=O)c(O)c-3oc3c(O)c(O)ccc13)[C@@H]2C(=O)O	-23%[11.4 µM]	?
O=C(O)[C@@H](O)[C@@H](O)[C@@H]1[O][Sb][O][C@@H]1CO	1%[11.4 µM]	9%[11.4 µM]
N#CC(C#N)=NNc1cccc(Cl)c1	-11%	?
COc1ccc2c(c1)[C@]13CCCC[C@@H]1[C@H](C2)NCC3	-4%	15%
O=c1c2ccccc2nc(CSc2ncnc3nc[nH]c23)n1-c1ccccc1	-7%	6%
